The values below come from PubChem BioAssay (NCI).

Compounds without any hit were thinned out: in the full panel of roughly 83,000, 20% have a hit.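 For each line, cells grew in 96-well plates with the test compound present at a single concentration for 48 hours.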 Unmarked numbers belong to inactive results. Activity calls are given as the source filed them.

For this assay, the system named is NCI-H322M lung. As to the kind of experiment: NCI-60 one-dose screen, 48 h (100 = growth as untreated, 0 = no growth, -100 = all killed). The note with it: 10 µM unless noted. The method, then: Growth inhibition of the NCI-H322M human Non-Small Cell Lung tumor cell line is measured as a screen for anti-cancer activity. Cells are grown in 96 well plates and exposed to the test compound for 48 hours. Compounds are tested at a single concentration, which is 10^-5 M for most compounds. The reported endpoint is percent growth (GI% or GIPRCNT), where numbers from 0 - 100% represent growth inhibition, and numbers from -100% - 0 represent cell death. For example, a value of 40 represents 60% growth inhibition. A value of 0 means no net growth occurred over the course of the experiment. A value of -40 indicates 40% of cells at the beginning of the experiment died by the end of the experiment. A value of -100 means all cells are dead at the end of the experiment.
NCI-60 Human Tumor Cell Lines Screen was performed using the standard one-dose NCI protocol, which is described in more detail at https://dtp.cancer.gov/discovery_development/nci-60/default.htm.
Compounds with GIPRCNT values below 10 were considered active. Activity score was based on GIPRCNT using the following formula: […]
Score is 0 for GIPRCNT values of 100 or above, 50 for GIPRCNT values of 0, and 100 for GIPRCNT values of -100.
Regarding `CC(C)(C)c1ccc(S(=O)(=O)O)s1`, the growth was 111%. For `CN=C(NC)N/N=C(C)\C=N\NC(=NC)NC`, the growth is 107%. Then `Cc1cc(NC(=O)Nc2cc(Cl)ccc2C)no1`, with 146%; and `CCC(C)CC(C)C(=O)c1c(O)ccn(O)c1=O` (stereo not given), with 52.5%.

In the case of `CC(C)[C@]12O[C@H]1[C@@H]1O[C@]13[C@]1(O[C@H]1C[C@H]1C4=C(CC[C@@]13C)C(=O)OC4)[C@@H]2OC(=O)CN(C)C`, the growth was -7.07% (active). Then `O=C(Nc1ccc(Oc2ccc(NC(=O)Nc3ccc([N+](=O)[O-])cc3)cc2)cc1)Nc1ccc([N+](=O)[O-])cc1`, with 22.6%. For `O=C1/C(=C/c2ccc([N+](=O)[O-])s2)Oc2ccc(Br)cc21`, the growth was -29.7% (active). Consider `NC(N)=N/N=C(/c1ccccc1)c1ccc(Cl)cc1`, for which the growth is 57.7%. To `COc1cc(-c2cc(C(=O)Nc3nc4ccccc4s3)nc3cc(-c4ccccc4)nn23)cc(OC)c1OC` belongs 90.9%; to `Cc1cc([N+](=O)[O-])c(C)cc1C(=O)O`, 92.7%. Then `Nc1ccc(C2=NN(c3ccccc3)C(c3ccc(Cl)cc3)C2)cc1` (stereo not given), with 88.2%; and `CC/C(=C\c1ccc(N(C)C)cc1)c1ccncc1`, with 94.6%. To `COc1ccc(-c2cc(Cc3cccs3)c(=O)n(Cn3cncn3)n2)cc1` belongs 100%; to `CN(C)CCCN1c2nc3ccccc3cc2Sc2cc3ccccc3nc21`, 18%. As to `NNC(=O)NO`, the growth is 93%. Turning to `C/C(=N/N=C(N)N)c1ccc(Cl)cc1`, the growth was 90.2%. Regarding `Nc1ncc(-c2cnn(C3CCNCC3)c2)cc1-c1nc2cc(Cl)ccc2o1`, the growth was -59.1% (active). To `CCOC(=O)C1C(=O)OC2CCCCC21` (stereo not given) belongs 113%; to `O=Nc1ccc(O)c(=O)cc1`, 88.3%; to `Fc1ccc(-c2nnc(/C=C/c3cn(-c4ccccc4)nc3-c3ccccc3)o2)cc1`, 95.5%. Regarding `c1cnc2n[nH]c(Nc3ncnc4c3sc3ncccc34)c2c1`, the growth was 106%. As for `O=C(O)c1ccccc1C(=O)OC1CCCC2CCCC21` (stereo not given), the growth is 115%. `CCSc1nnc2n(Cc3ccccc3)c(=O)c3c(C)c(C(N)=O)sc3n12`: the growth was 102%. To `COc1ccc(-c2csc(NC(=O)c3cc(OC)c(OC)c(OC)c3)n2)cc1` belongs 99.1%. `Cc1nn(-c2ccccc2)c2ncc3c(c12)C(=O)N(Cc1ccccc1)C3=O`: the growth is 58.6%. To `O=C(/C=C/c1cccnc1)NCCCCC1CCCN(C(=O)c2ccccc2)C1` (stereo not given) belongs 65.3%. In the case of `Oc1[nH]c2ccc(Cl)cc2c1/C=c1/ccc2c(c1)N=C(c1ccc(C(F)(F)F)cc1)N=2`, the growth is 84.3%. For `CCN(CC)c1ccc(N=Nc2cc(Cl)ccc2Cl)c(NC(=O)CCC(=O)O)c1`, the growth was 111%. To `COc1ccc(C2CC(c3cccc(Nc4ccnc5cc(Cl)ccc45)c3)=NN2C=O)cc1` (stereo not given) belongs 62.5%. `O=C(CSCC(=O)N/N=C/c1ccccc1O)N/N=C\c1ccccc1O`: the growth is 15.7%. To `O=C(CN1CCCCC1)Sc1nnc2sc3ccccc3n12` belongs 111%. Consider `O=c1c(O)cccn1CCCNCCCN(CCCn1cccc(O)c1=O)CCCn1cccc(O)c1=O`, for which the growth was 94.5%. `CC(C)c1nc(N(C)S(C)(=O)=O)nc(-c2ccc(F)cc2)c1/C=C/[C@@H](O)C[C@@H](O)CC(=O)O`: the growth was 93.9%. In the case of `Cc1c(N(C)CS(=O)(=O)O)c(=O)n(-c2ccccc2)n1C`, the growth was 96.9%. To `COc1cc(NC(=O)c2cc3ccccc3cc2O)c(OC)cc1Cl` belongs -3.14% (active). Regarding `COC(=O)[C@]12CC[C@@H](C)[C@H](C)[C@@H]1C1=CC[C@@H]3[C@@]4(C)C=C(O)C(=O)[C@@]5(C)COC(=C54)C[C@@]3(C)[C@]1(C)CC2`, the growth was -25.3% (active). Take `O=C(Nc1ccc(Cl)cc1)Nc1ccc(Nc2nncc3ccccc23)cc1`: the growth is 64.3%.

Consider `CCN1CCN(c2cc(-c3cn[nH]c3-c3cc(C)cc(OC)c3)nc(-c3cccnc3)n2)CC1`, for which the growth was 67.5%. On to `CCC(O)C(C)(C)C` (stereo not given), for which the growth was 127%. Then `COc1cc2cn3c4ccc(O)cc4nc(N)c3c2cc1OC`, with 28.7%.
